An excerpt weighted towards active compounds, which were near 5.1% of everything screened.
NPSR antag: neuropeptide S receptor (human) antagonism, cAMP | CHO-NPSR cells, cAMP TR-FRET, antagonist mode | Potency, µM (titrated, usually from 38.3 µM), inactives show at the top dose activity change, negative = inhibition, hits mostly inhibitors | Q6W5P4 | AID 1461 | 220,000 compounds, 1% hits; note: potency is the fitted concentration of half-maximal effect; nearly all actives have a fitted effect of over 50% in size
PNC inhibitor: blocks assembly of the perinucleolar compartment; activity change (PNC), negative = inhibition, % at 10 µM; AID 2417; 140,000 compounds, 3.1% hits; PC3M PTB-GFP, PNC prevalence imaging, 16 h; active compounds read low;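 active = readout at or below -70, meaning at least 70% loss of cells showing the perinucleolar compartment, a nuclear body marking cancer cells; inconclusive = readout between -30 and a set limit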;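 note: plate controls were DMSO wells for no effect and camptothecin positive control wells for full effect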
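Read-out is percentage of cells bearing a perinucleolar compartment, from automated 20x imaging of fixed, Hoechst-stained PC3M PTB-GFP cells. Cells were seeded 4 h, then exposed 16 h to compound (23 nl of library stock) in duplicate plates.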
JMJD2E inh: inhibitors of human JMJD2E histone demethylase | Potency, µM (top dose mostly 57.1 µM), inactives show at the top dose activity change, negative = inhibition, most hits filed as inhibitors | 230,000 compounds, 1.6% hits | AID 2147 | JMJD2E catalytic domain, FDH-coupled NADH fluorescence (FDH is formaldehyde dehydrogenase) | B2RXH2; active = well fitted inhibition curve with a large enough effect, not every such curve was filed as active; inconclusive = small, poorly fitted or top-dose-only effect, or another doubt; inactive = no such curve, though single readings can be large or run the other way;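 note: potency is the fitted concentration of half-maximal effect; 0% = wells with enzyme and -100% = buffer wells without enzyme; nearly all actives have a fitted effect of over 50% in size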
Target sequence (B2RXH2 1-337 limits assumed): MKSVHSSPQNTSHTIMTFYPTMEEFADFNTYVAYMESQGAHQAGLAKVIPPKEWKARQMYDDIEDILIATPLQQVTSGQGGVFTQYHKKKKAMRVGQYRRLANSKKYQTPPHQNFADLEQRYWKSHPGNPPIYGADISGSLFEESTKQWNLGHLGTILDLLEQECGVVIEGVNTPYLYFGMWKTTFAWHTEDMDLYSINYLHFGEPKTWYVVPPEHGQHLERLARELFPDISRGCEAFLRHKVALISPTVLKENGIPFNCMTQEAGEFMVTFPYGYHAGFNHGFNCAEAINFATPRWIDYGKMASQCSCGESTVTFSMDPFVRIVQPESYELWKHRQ
Tau ThT inhib: inhibitors of human tau fibril formation, thioflavin T binding; recombinant tau K18 P301L, heparin-induced fibrillization, ThT fluorescence; Potency, µM (doses to about 57.4 µM), inactives show at the highest dose activity, negative = inhibition, usual class: inhibitors; 270,000 compounds, 2.1% hits; note: potency is the fitted concentration of half-maximal effect; nearly all actives have a fitted effect of over 55% in size
Target sequence (P10636 561-689 P618L limits assumed): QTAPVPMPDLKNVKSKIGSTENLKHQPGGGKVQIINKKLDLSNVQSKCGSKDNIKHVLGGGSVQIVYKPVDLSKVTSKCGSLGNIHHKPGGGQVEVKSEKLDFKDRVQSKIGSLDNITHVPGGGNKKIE
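Heparin-induced (20 uM) aggregation of recombinant human K18 P301L tau, 15 uM unlabeled with 0.24 uM labeled, pH 7 acetate buffer, 6 hr at 37 C with compound. Fibrils quantified by 30 uM ThT fluorescence after 1 hr ambient incubation.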
Tau fluor counter: counter-screen for tau fibril formation inhibitors; 280,000 compounds, 0.93% hits; AID 1463; Potency, µM (top dose mostly 57.7 µM), for the others: at the highest dose activity change, negative = decrease; tau K18 P301L (four-repeat tau fragment) Alexa594 fluorescence, heparin fibrillization; note: potency is the fitted concentration of half-maximal effect; nearly all actives have a fitted effect of over 55% in size
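Human K18 P301L tau (15 uM unlabeled plus 0.24 uM Alexa 594-labeled, final) in 100 mM sodium acetate pH 7 was mixed with compound and 20 uM heparin and incubated 6 hr at 37 C.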
Tau fibril FP: blocks human tau fibril formation measured by polarization | P10636 | K18 P301L tau heparin fibrillization, Alexa594 FP, 6 h | Potency, µM (highest dose often 57.7 µM), without a hit: at the top dose activity, negative = inhibition, actives largely listed as inhibitors | 280,000 compounds, 0.39% hits | AID 1468; note: potency is the fitted concentration of half-maximal effect; nearly all actives have a fitted effect of over 55% in size
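K18 P301L tau (15 uM unlabeled/0.24 uM Alexa 594-labeled, final) + compound + heparin 20 uM final; 100 mM NaOAc pH 7; 6 hr 37 C; ThT 30 uM final added, 1 hr RT; FP ex 555/em 632 nm.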
The depositor's hits bear a star; ? = inconclusive; . = no result shown; ! = a repeat was not active; [ ] = dose if it differs, or a comment. Unless noted, calls come from the whole dose curve; as a rule, active = well fitted curve in the direction sought with a large enough effect; inconclusive = small, poorly fitted or top-dose-only effect, or another doubt; inactive = no such curve, though single readings can be large; an effect the other way counts as inactive or inconclusive. Unless noted, % is set by controls: 0 for no effect and ±100 for the full control effect.

SMILES | NPSR antag | PNC inhibitor | JMJD2E inh | Tau ThT inhib | Tau fluor counter | Tau fibril FP
O=C1NC(=O)N(c2ccccc2)C(=O)/C1=C/c1ccc(Sc2ccccc2)o1 | 10µM* | -4.2 | ? | ? | -9.0% | -5.7%
C[C@@H]1O[C@H](C[N+](C)(C)C)C[C@H]1O | -3.1%[46.1 µM] | . | 1.9% | -0.9% | 0.1% | 2.5%
O=C(N/N=C/c1c(O)n(CCc2ccc(F)cc2)c(=O)[nH]c1=O)c1ccncc1 | -4.5% | . | ? | ? | -18.5% | 12.1%
Cc1cc(Br)ccc1N1C(=O)CC(=O)NC1=O | -12.8%[46.1 µM] | -12.5 | -1.7% | 12.6µM* | -8.1% | ?
CC(C)c1ccc(N2C(=O)NC(=O)/C(=C\c3cnc(-c4ccccc4)nc3)C2=O)cc1 | -19.6%[46.1 µM] | ? | 20µM* | 22.4µM* | -19.3% | ?
CCN(CC)c1ccc(C=C2C(=O)N(C)C(=S)N(C)C2=O)o1 | -23.8% | 33.0 | -1.8% | 10µM* | -1.2% | -11.5%
COc1cccc(N2CCN(Cc3ccc(Cl)cc3)CC2)c1 | -8.2%[46.1 µM] | 7.8 | 20µM* | -12.0% | -17.2% | -0.4%
CCN(CC)c1ccc(/C=C/[N+](=O)[O-])cc1 | 5.4% | . | 3.9% | 15.8µM* | ? | -8.6%
CCN(CC)c1ccc(N=Cc2c(O)n(-c3ccccc3)c(=O)[nH]c2=O)cc1 | -17.3% | . | 7.94µM* | . | ? | -13.5%
C[C@@]12CCC3c4ccc(OS(=O)(=O)O)cc4CCC3C1CCC2O (stereo partly specified) | . | . | 188.2% | -10.0% | -5.0% | -2.9%
CC(=O)OCC(=O)C1CCC2C3CC=C4CC(O)CC[C@@]4(C)C3CC[C@]12C (stereo partly specified) | . | . | -5.6% | -0.8% | -9.0% | -9.4%
CC(C)C1C(=O)N2CCCC2[C@]2(O)O[C@@](NC(=O)[C@@H]3C=C4c5cccc6[nH]cc(c56)C[C@H]4N(C)C3)(C(C)C)C(=O)N12 (stereo partly specified) | . | . | ? | 20µM* | ? | ?
COC(C)C(O)(C(=O)OC1=CCN2CC[C@H](O)[C@H]12)C(C)C (stereo partly specified) | . | . | -2.2% | -3.6% | -8.9% | -4.2%
CNc1ccc2oc(C[C@@H]3OC4(CC[C@@H]3C)O[C@H](C(C)C(=O)c3ccc[nH]3)[C@H](C)C[C@H]4C)nc2c1C(=O)O (stereo partly specified) | . | . | . | ? | -23.7% | -4.2%
CC(C)C12CN3CC(C(C)C)(CN(C1)C3c1ccccn1)C2=O (stereo unspecified) | . | . | . | -0.5% | 0.2% | -1.7%
O=[N+]([O-])c1ccc(-c2ccc(C=Nc3cccc4ccccc34)o2)cc1 | -7.8%[46.1 µM] | 5.3 | ? | 15.8µM* | -26.9% | -3.6%
Cc1cccc(N2C(=O)NC(=O)/C(=C\c3cnc(-c4ccccc4)nc3)C2=O)c1 | -47.6% | 58.2 | -6.0% | 5.4% | 1.8% | 4.3%
O=[N+]([O-])c1ccc(N2CCCC2)c2ccncc12 | -39.6% | . | 1.4% | 12.6µM* | -10.2% | 0.2%
C=C1C(=O)O[C@@H]2C[C@@H](C)[C@@H]3C=CC(=O)[C@@]3(C)[C@@H](O)[C@H]12 | -45.6% | . | 9.5% | 3.55µM* | 8.91µM*![quencher] | 3.98µM*
CCCc1nc2ccc(Br)cc2c(=O)n1-c1ccc([N+](=O)[O-])c(C(F)(F)F)c1 | ? | -96.4* | 2.7% | -13.8% | ? | -2.7%
CN1Cc2ccccc2[C@@H]2c3cccc4[nH]cc(c34)C[C@H]21 | . | . | 10µM* | 11.2µM* | ? | ?
CC(C)(O)C1O[C@H]2CC[C@@]3(C)[C@@](O)(CC[C@H]4Cc5c([nH]c6ccccc56)[C@@]43C)C2=CC1=O (stereo partly specified) | . | . | . | ? | 15.8µM*[quencher] | ?
CCCn1nc2ccccc2c1P(=O)(N1CCOCC1)N1CCOCC1 | 3.0%[7.67 µM] | -90.1* | -4.6% | -6.0% | -7.4% | -0.9%
C[C@@H]1C[C@H]2OC(=O)C3(CO3)[C@H]2[C@H](O)[C@]2(C)C(=O)C3OC3[C@@H]12 (stereo partly specified) | -38.4% | . | 13.4% | ? | -8.1% | ?
CN(CCc1ccc(Cl)c(Cl)c1)[C@@H]1CCCC[C@@H]1N1CCCC1 | . | . | . | ? | ? | -0.3%
SMILES | NPSR antag | PNC inhibitor | JMJD2E inh | Tau ThT inhib | Tau fluor counter | Tau fibril FP
Cc1cccc(N(C)S(=O)(=O)c2cc(-c3cnc(C4CC4)o3)ccc2C)c1 | . | . | . | ? | -5.7% | 6.8%
COc1ccccc1-n1c(O)c(/C=N/NC(=S)Nc2ccccc2)c(=O)[nH]c1=S | -20.2% | . | 28.2µM* | ? | ? | -1.9%
COc1ccc(CCNCc2ccc(F)cc2)cc1OC | -0.9%[46.1 µM] | -106.2* | 1.4% | -10.6% | -11.0% | 3.3%
COc1ccc(N2C(=O)/C(=C/c3cccs3)C(=O)NC2=S)cc1 | ? | . | ? | . | 2.0% | 6.2%
COc1ccc(-c2nnc3n2N(C(C)=O)C(c2ccc(Cl)c(Cl)c2)=C(C(C)=O)S3)cc1 | . | . | . | ? | -24.7% | -10.4%
Cc1ccc(N2C(=O)NC(=O)/C(=C\c3ccc([N+](=O)[O-])o3)C2=O)cc1 | -9.0% | . | -9.0% | 22.4µM* | -14.9% | ?
Nc1cc(Cl)c2nonc2c1[N+](=O)[O-] | -36.9% | ? | -15.7% | 11.2µM* | ? | -10.6%
Cc1c(N=Nc2c(O)[nH]c(=S)[nH]c2=O)c(=O)n(-c2ccccc2)n1C | -2.0% | 86.5 | -5.5% | ? | -7.3% | ?
NNCc1cccc(O)c1 | -26.0%[46.1 µM] | . | 22.4µM*! | ? | ? | ?
O=C1CC(=O)N(c2ccc(Cl)cc2Cl)C(=O)N1 | -0.2%[46.1 µM] | -126.9* | -2.0% | ? | -10.5% | -9.7%
O=C(N/N=C/c1c(O)n(Cc2ccc(F)cc2)c(=O)[nH]c1=O)c1ccccc1O | 6.2%[46.1 µM] | ? | 25.1µM* | ? | -16.2% | 8.8%
CNc1ccc2oc(C[C@H]3O[C@]4(CC[C@H]3C)O[C@H]([C@H](C)C(=O)c3ccc[nH]3)[C@H](C)C[C@H]4C)nc2c1C(=O)O | . | . | ? | ? | -18.1% | -3.6%
CCOc1ccc(N=Cc2c(O)n(-c3ccc(C)c(C)c3)c(=O)[nH]c2=O)cc1 | -1.6% | . | 145.1% | . | 14.6% | -1.0%
O=C(/C=C/c1ccc2c(c1)OCO2)c1c(O)n(CCc2ccccc2)c(=O)[nH]c1=O | ? | . | -0.1% | . | -11.1% | -0.3%
Cc1o[nH]c(=O)c1CC(N)C(=O)O (stereo unspecified) | 3.2%[46.1 µM] | . | -2.9% | -3.8% | -0.7% | 5.9%
O=C(N/N=C/c1c(O)n(Cc2ccccc2)c(=O)[nH]c1=O)c1ccccc1O | -16.8%[46.1 µM] | -13.0 | -3.1% | 8.5% | -5.3% | ?
CN(C)c1ccc(/C=C/c2cc[n+](C)c3ccccc23)cc1 | 6.31µM* | . | -1.9% | 16.3% | 12.6% | 5.8%
COc1ccc(CN2CCN(c3ncnc4sc5c(c34)CCCC5)CC2)cc1F | . | . | . | ? | -12.2% | 1.4%
Cc1ccc(N2C(=O)NC(=O)/C(=C\c3ccc(N4CCOCC4)cc3)C2=O)cc1 | -7.5% | ? | ? | ? | -13.3% | -10.7%
CC[n+]1c(/C=C/C=C/c2ccc(N(C)C)cc2)sc2ccccc21 | ? | . | -2.9% | 1.12µM* | 10µM*[quencher] | 6.31µM*

Screens deposited in PubChem BioAssay by National Center for Advancing Translational Sciences (NCATS).
